The values below come from PubChem BioAssay AID652042 (Broad Institute, 2013).

Among all 1,100 compounds or so, about 350 (32%) were called active. A selection follows. Potency and affinity values are given separately. Values without a mark were called inactive. No rule for the calls is given here.

The nature of the test: viability loss in CEM21 cells – cell-based, CellTiter-Glo luminescence, cherry-picked, cytotoxicity control for viral fusion inhibitor project, dose response (AID 652042). Particulars: CellTiter-Glo ATP luminescence, 24 h; series mostly up to 35 µM; activity change, negative = cytotoxicity: at the top concentration.
Take `Cc1cc(C(=O)NC2CCCc3c2cnn3-c2ccc(C(C)(C)C)cc2)nn1C` (stereo not given): the “activity change, negative = cytotoxicity” value is -25%.
Then `CC(C)(C)c1ccc(-n2ncc3c2CCCC3NC(=O)CN2CCCC2=O)cc1` (stereo not given), with -8.24%; and `CCC12CN(S(=O)(=O)c3ccc(C)cc3)CC(CC)(CN(S(=O)(=O)c3ccc(C)cc3)C1)C2=O`, with -6.76%; and `O=C(C[C@@H]1C/C=C/CC[C@@H](Cc2ccc(F)cc2)C(=O)O[C@H](c2ccccc2)CNC1=O)NCCO`, with 2.11%.
With `CC[C@@]12C(=O)N(c3ccc(C)cc3)C(=O)N1[C@H](c1ccc(OC)cc1)[C@@H]1C(=O)N(C(C)(C)C)C(=O)[C@@H]12` the figure was 4.19%; with `O=C(c1ccc2ncsc2c1)N1CCN(c2nc3ccccc3s2)CC1`, -1.8%.
With `Cc1cc(CSc2ccccc2)ccc1NC(=O)c1ccc(CN2CCOCC2)cc1` the figure was -22.6%; with `CCCOc1ccc2ccccc2c1/C=N/n1cnnc1`, -10.6%.
Consider `CS(=O)(=O)N1CCN(c2ccccc2NC(=O)C(c2ccccc2)c2ccccc2)CC1`, for which the “activity change, negative = cytotoxicity” value is -6.99%.
Then `COC(=O)C[C@H]1C=C[C@H](NC(=O)c2ccccn2)[C@@H](CO)O1`, with -6.35%; and `C[C@@H]1CNC(=O)c2c(C(=O)N3CCN(c4ccccc4)CC3)ncn21`, with 4.32%.
Regarding `O=C(N(Cc1ccccc1)c1ccccn1)C12CC3CC(CC(C3)C1)C2`, the “activity change, negative = cytotoxicity” value is -12.9%.
Then `CCNC1CCC(Nc2ccnc3cc(Cl)ccc23)CC1` (stereo not given), with -10.5%; and `O=C(Nc1cccc(F)c1)c1cc(S(=O)(=O)N2CCC(C(=O)O)CC2)ccc1F`, with 4.19%; and `CC(C)OCCCn1c(=S)[nH]c2ccc(N3CCOCC3)cc2c1=O`, with -6.55%.
With `Cc1ccc(C(=O)CN2C(=O)c3ccccc3S2(=O)=O)cc1` the figure was 2.43%.
For the compound `O=C(Nc1ccccc1N1CCN(C(=O)c2ccccc2)CC1)c1ccc(Br)o1`, the “activity change, negative = cytotoxicity” value was -14.8%.
Take `O=C(c1ccc(S(=O)(=O)Nc2ccc(F)cc2)cc1)N1CCN(C(=O)c2ccco2)CC1`: the “activity change, negative = cytotoxicity” value is -14.6%.
Then `CCOC(=O)c1cccc(NS(=O)(=O)c2ccc(NC(C)=O)cc2)c1`, with -14.2%.
Then `COc1cc2c(c(OCC(=O)NC(C)C)c1)C(=O)O[C@@H](C)CCCC(=O)CCCCC2`, with -11.1%.
For the compound `Nc1c(Cl)cc2c(c1Oc1ccccc1)C(=O)c1ccccc1C2=O`, the “activity change, negative = cytotoxicity” value is -9.65%.
Turning to `CN(Cc1cccs1)c1ncnc2sccc12`, the “activity change, negative = cytotoxicity” value was -3.99%.
Then `C[C@@H]1CN([C@H](C)CO)C(=O)c2cccc(NC(=O)c3ccncc3)c2O[C@@H]1CN(C)Cc1ccc(C(=O)O)cc1`, with 10.9%; and `C[C@@H]1CN([C@H](C)CO)C(=O)c2cccc(NC(=O)C3CCCCC3)c2O[C@H]1CN(C)Cc1ccccc1`, with -15.4%; and `C[C@@H]1CN([C@H](C)CO)C(=O)c2cccc(NC(=O)c3ccncc3)c2O[C@H]1CN(C)CC1CCCCC1`, with -4.35%.
Regarding `C[C@H]1CN([C@@H](C)CO)C(=O)c2cccc(NC(=O)c3ccncc3)c2O[C@@H]1CN(C)C(=O)Nc1cccc2ccccc12`, the “activity change, negative = cytotoxicity” value is -0.319%.
Then `CC(C)(C)c1ccc(-c2noc(CCC(N)=O)n2)cc1`, with -3.94%; and `COc1ccc(Cl)cc1NC(=O)CN(C1CCCCC1)S(C)(=O)=O`, with -3.12%.
With `Cc1n[nH]c(C)c1S(=O)(=O)N(CC(=O)NC1CCCC1)c1ccc(C(C)C)cc1` the figure was -9.43%; with `CCCN(CC(=O)Nc1ccccc1OC)C(=O)c1cccc(S(=O)(=O)NCc2ccccc2)c1`, -4.51%.
Then `CCOc1ccc(N(CC(=O)NCCSCc2ccc(Cl)cc2)S(C)(=O)=O)cc1`, with -10.1%; and `C#CCn1c(=O)c2c(ncn2C)n(C)c1=O`, with 5.78%; and `C=C1CCN([C@H](C(=O)OCc2cccc(C)c2)C(C)C)S(=O)(=O)c2ccccc21`, with -17.6%.
Consider `CCN1C(=O)[C@H]2[C@H]3CN=C(SCc4ccc(Cl)cc4)N3[C@@](CC)(C(=O)OC)[C@H]2C1=O`, for which the “activity change, negative = cytotoxicity” value is 0.196%.
With `O=C(Nc1cc(Cl)cc(Cl)c1)C(c1ccccc1)N1CCCCC1` (stereo not given) the figure was -16.6%; with `Cc1onc(-c2ccccc2)c1C(=O)OCCOc1cccc(Cl)c1`, -30.9%; with `CCn1c(C)cc(C(=O)CN2C(=O)c3ccccc3S2(=O)=O)c1C`, -4.76%.
`O=C(Nc1cc2c3c(c1)CC(=O)N3CCC2)c1ccc(Cl)cc1`: the “activity change, negative = cytotoxicity” value was -10.3%.
Turning to `CN(c1ccccc1)S(=O)(=O)c1ccc(Cl)c(C(=O)Nc2nc3ccccc3[nH]2)c1`, the “activity change, negative = cytotoxicity” value was -10.4%.
With `O=C(NCCCc1nc2ccccc2[nH]1)c1ccco1` the figure was 7.11%; with `CCNC(=O)C[C@H]1CC[C@@H]2[C@@H](COc3ccc(NC(=O)Nc4cccc(OC)c4)cc3C(=O)N2C)O1`, -7.07%.
With `Cc1[nH]c2ccccc2c1/C=N\NC(=O)c1ccccc1Cl` the figure was -0.294%; with `COc1cccc(-c2noc(C3CCCN(S(=O)(=O)c4cccc(Cl)c4C)C3)n2)c1` (stereo not given), -13.6%.
Consider `CCOc1cccc(N(C(=O)Cc2cccs2)C(C(=O)NC2CCCCC2)c2cccn2C)c1` (stereo not given), for which the “activity change, negative = cytotoxicity” value was -7.71%.
In the case of `Cc1ccc2c(c1)C(=C(C#N)C#N)CCN2`, the “activity change, negative = cytotoxicity” value is -9.93%.
With `COc1ccc(C(=O)CN2C(=O)c3ccccc3S2(=O)=O)cc1` the figure was -4.85%; with `COc1cc(/C=N/NS(=O)(=O)c2ccc(C)cc2)ccc1OCc1cccc(C(=O)O)c1`, 0.914%; with `CCOc1ccccc1CNc1ncnc2ccc(-c3c(C)noc3C)cc12`, -30.7%.
With `COC(=O)C1(C(=O)OC)C[C@H](c2ccc(OC)cc2)N(Cc2ccccc2OC)[C@@H]1c1ccccc1` the figure was -18.7%.
As to `CCCCn1c(CN(C)Cc2ccccc2)nc2c1c(=O)n(C)c(=O)n2C`, the “activity change, negative = cytotoxicity” value is -25.1%.
With `CCCNC(=O)C[C@H]1C[C@H]2c3cc(NC(=O)CN(C)C)ccc3O[C@H]2[C@@H](CO)O1` the figure was -3.17%; with `CC[C@@]1(C(=O)OC)N[C@H](CN(C)C(=O)Nc2ccc(C(F)(F)F)cc2)[C@@H]2C(=O)N(Cc3ccccc3)C(=O)[C@@H]21`, -12.2%; with `COC(=O)[C@]12CCCCC=C1N(Cc1ccco1)C(=O)[C@H](CC(=O)NCCc1ccccc1OC)C2`, -6.68%.
Then `Cn1c(=O)oc2cc(S(=O)(=O)NCc3ccncc3)ccc21`, with -8.94%.
In the case of `OCCN1CCN(C(=S)c2ccc(-c3ccccc3)cc2)CC1`, the “activity change, negative = cytotoxicity” value is -1.55%.
With `CC1CCCN(C(=O)c2ccc(S(=O)(=O)N3CCC(c4nc5ccccc5s4)CC3)cc2)C1` (stereo not given) the figure was -18.3%.
Then `Cn1c(C(=O)N2CCN(c3nc4ccccc4s3)CC2)cc2sccc21`, with -6.53%; and `Cn1cc(S(=O)(=O)N2CCOCC2)cc1C(=O)Nc1cccc(Cl)c1`, with 0.651%; and `CN(CC(=O)NCCc1ccc(S(N)(=O)=O)cc1)CC(=O)Nc1ccc(Cl)c(C(F)(F)F)c1`, with -6.11%.
Then `CCN(C[C@H]1N[C@@](C)(C(=O)OC)[C@H]2C(=O)N(Cc3ccccc3)C(=O)[C@@H]12)C(=O)Nc1ccccc1`, with 1.83%; and `CCc1cc2c(NCc3ccco3)ncnc2s1`, with -10.4%.
For `Nc1nc2c(ncn2[C@@H]2O[C@H](C(=O)NCC(c3ccccc3)c3ccccc3)[C@@H](O)[C@H]2O)c(=O)[nH]1`, the “activity change, negative = cytotoxicity” value is 6.01%.
With `Nc1ncn([C@H]2C[C@H](O)[C@@H](CO)O2)c(=O)n1` the figure was -15.3%.
`COc1ccccc1-c1c(-c2ccc(O)cc2O)n[nH]c1C(F)(F)F`: the “activity change, negative = cytotoxicity” value was -5.87%.
With `C=C1CCN([C@H](C(=O)OCc2ccc(C)cc2)C(C)C)S(=O)(=O)c2ccccc21` the figure was -9.42%.
Then `COC(=O)[C@]1(C)N[C@H](CN(C)S(=O)(=O)c2ccc(-c3ccccc3)cc2)[C@@H]2C(=O)N(Cc3ccccc3)C(=O)[C@@H]21`, with -2.53%; and `O=C(NCc1ccco1)c1ccc(Cn2c(=O)c3ccccc3n(Cc3ccc(Cl)cc3)c2=O)cc1`, with 1.32%.
In the case of `COc1ccc(CCN(Cc2cccs2)S(=O)(=O)c2ccc(-n3cnnn3)cc2)cc1OC`, the “activity change, negative = cytotoxicity” value is -7.83%.
Then `Nc1c(S(=O)(=O)c2cccs2)c2nc3ccccc3nc2n1CCc1ccccc1`, with 0.984% [at 16 µM]; and `CCOC(=O)[C@@H]1[C@H]2COc3ccc(Br)cc3[C@@H]2N2C(=O)N(c3cccc(F)c3)C(=O)[C@@]12C`, with -9.37%.
Then `Cn1c(=O)c2c(nc(Oc3ccc4ccccc4c3)n2C)n(C)c1=O`, with -10.1%; and `COc1cc(/C=N/O)ccc1OCc1ccc(C(=O)O)cc1`, with 0.784%.
With `COc1ccc(/C=C/c2nc(S(=O)(=O)c3ccccc3)c(NCCCN(C)C)o2)cc1OC` the figure was 3.14% [at 16 µM].
With `O=C(Nc1cc(Cl)cc(Cl)c1)C1CCC(=O)N1Cc1ccccc1Cl` (stereo not given), the “activity change, negative = cytotoxicity” value is -8.05%.
As for `CCCNC(=O)N1[C@H](C#N)[C@H](c2ccc(-c3cccc(OC)c3)cc2)[C@@H]1CO`, the “activity change, negative = cytotoxicity” value is -20.5%.
Take `CN(C)C(=O)CCC(=O)N1CCCC(C(=O)c2ccc3c4c(cccc24)CC3)C1` (stereo not given): the “activity change, negative = cytotoxicity” value is -13.2%.
Then `O=C(C[C@H]1C[C@H]2c3cc(NC(=O)NC4CCCC4)ccc3O[C@H]2[C@@H](CO)O1)NC1CCCCC1`, with -5.11% [at 30 µM]; and `COC(=O)[C@@]12CCCN1[C@H](c1ccc(-c3ccc(F)cc3)c(OC)c1)[C@H]1C(=O)N(C)C(=O)[C@H]12`, with -14.3%.
For the compound `O=C(c1ccccc1)N1CCN(c2ncnc3sc4c(c23)CCC4)CC1`, the “activity change, negative = cytotoxicity” value is -10.8%.
With `CCN(Cc1nc2cc(Cl)ccc2c(=O)[nH]1)C(=O)c1cc(C2CC2)nn1-c1ccccc1` the figure was -11%; with `Cc1cc(C)c(CN2CCN(C(=O)Cn3cnc4c(NCc5ccccc5)ncnc43)CC2)c(C)c1`, -20.7%.
Then `O=C(Cn1ncc2c(=O)oc3ccccc3c21)N1CCC(N2CCCCC2)CC1`, with 8.1%.
Then `CCOC(=O)C1CCN(C(=O)c2ccc3c(c2)C(=O)N(c2ccccc2C)C3=O)CC1`, with 0.54%; and `COc1ccccc1[C@@H]1C(c2ccc(F)cc2)=NN(c2ccccc2)[C@H]1C(=O)N1CCOC1=O`, with -13.4%; and `COc1ccccc1CN1C(=O)CN(C2CCCCCC2)C(=O)C1c1ccc(F)cc1` (stereo not given), with -12.1%.
For `CCN(C1CCCCC1)S(=O)(=O)c1ccc(S(=O)(=O)NCc2ccncc2)cc1`, the “activity change, negative = cytotoxicity” value is -5.76%.
Then `CC[C@@]12C(=O)N(c3ccccc3)C(=O)N1[C@H](c1ccc(OC)cc1)[C@@H]1C(=O)N(C(C)(C)C)C(=O)[C@@H]12`, with -3.88%; and `Cc1nc2sccn2c1-c1csc(NCc2ccccc2)n1`, with -22.7%.
With `O=C(CN(Cc1ccccc1)S(=O)(=O)c1ccc(F)cc1)NCCC1=CCCCC1` the figure was -20.4%; with `O=C(CN(Cc1ccccc1F)S(=O)(=O)c1ccc(Cl)cc1)NCCC1=CCCCC1`, -7.05%.
